TRHR PAM = TRH receptor (human) allosteric enhancement. TRHR cells, fluo-8 calcium fluorescence, EC20 TRH enhancement. AID 493056. enhancement, % at 2 µM. P34981. 0.66% of 360,000 active; in the data active means enhancement above about 30%; further: 0% is about no effect
Target sequence (P34981 whole entry, looked up): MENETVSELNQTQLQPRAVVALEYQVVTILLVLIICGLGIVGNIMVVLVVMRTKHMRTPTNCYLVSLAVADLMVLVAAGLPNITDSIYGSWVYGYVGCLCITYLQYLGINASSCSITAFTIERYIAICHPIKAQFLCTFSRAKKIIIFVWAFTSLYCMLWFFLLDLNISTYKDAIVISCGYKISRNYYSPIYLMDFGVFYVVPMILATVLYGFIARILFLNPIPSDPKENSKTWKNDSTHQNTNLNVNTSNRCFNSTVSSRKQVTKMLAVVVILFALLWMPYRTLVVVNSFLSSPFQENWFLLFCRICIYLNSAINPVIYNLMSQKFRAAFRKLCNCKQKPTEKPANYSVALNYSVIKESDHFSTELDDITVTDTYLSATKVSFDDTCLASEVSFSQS
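TRHR-expressing cells loaded with fluo-8 calcium dye were read kinetically (ex 480/em 530) during compound addition, then stimulated with an EC20 of TRH (10 nM final). Enhancement of the Gq-mediated intracellular calcium response was scored.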
D1 potentiator = human D1 dopamine receptor positive modulation; P21728; HEK293 TREx D1 cells, calcium flux, dopamine EC20 potentiation; potentiation, % at 10 µM; 0.036% of 360,000 active; AID 504651; in the data active means potentiation above about 30%; further: 0% is about no effect
Glioma ERSR ind = inducers of ER stress response in human glioma cells. 0.02% of 420,000 active. U87-MG GRP78 promoter luciferase reporter, 16 h. Potency, µM, for the others: top-dose activation, hits mostly activators. AID 602332; active means well fitted activation curve with a large enough effect; further: potency means the concentration at half of the fitted maximal effect; series mostly up to about 76 µM; % of control where 0% means no effect; nearly all actives have a fitted effect of over 35% in size
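Stably transfected U87-MG human glioma cells carrying a GRP78-based luminescent sensor were seeded at 1000 cells/well, pin-dosed with compounds and incubated 16 h. Luciferase reagent was then added, and end-point luminescence was read after 10 min at room temperature.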
D1 antagonist = antagonists of human D1 dopamine receptor; HEK293 TREx D1 cells, calcium flux, dopamine EC80; active compounds read low; activity change, negative = inhibition, % at 10 µM; 3.2% of 360,000 active; AID 504652; in the data active means activity change below about -30%; further: on the % scale 0 is the no-effect control and ±100 the full control effect
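After overnight tetracycline induction at 30 C, force-coupled D1 HEK293 cells took up a no-wash calcium dye at room temperature. Compounds were added and monitored 180 s, and the response to EC80 dopamine was then recorded.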
D1 agonist = human D1 receptor agonism; P21728; HEK293 T-REx D1 cells, calcium flux, agonist mode; activation, % at 2 µM; 1% of 360,000 active; AID 504660; further: 0% is about no effect
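Agonism was scored from calcium flux recorded over 180 s (1 read/s) after pintool compound addition, following a 10-cycle baseline. Cells were inducible force-coupled HEK293 TREx D1, plated overnight at 30 C and loaded with no-wash calcium dye.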
TRHR ag = agonists of human TRH receptor. P34981. TRHR cells, calcium flux fluo-8, FDSS agonist mode. activation, % at 2 µM. 0.18% of 360,000 active; further: 0% is about no effect
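TRHR-expressing cells loaded with fluo-8 calcium dye; 23 nL library compound pin-transferred, kinetic FDSS fluorescence (Ex 480/Em 530) recorded about 180 s for agonist-induced calcium release, before a 10 nM TRH EC20 addition for potentiator mode.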
An asterisk follows results filed as active; · = no result given. A selection: hits, their analogues and other compounds. The true share with any hit is near 4%. Unless noted, no stated cut-off is given here; in the data, active means activation above about 30%; inactive means the rest.

SMILES	TRHR PAM	D1 potentiator	Glioma ERSR ind	D1 antagonist	D1 agonist	TRHR ag
CC#CCC(C)[C@H](O)/C=C/C1[C@H](O)C[C@@H]2C/C(=C\CCCC(=O)O)C[C@H]12 (some centres not stated)	·	·	-2%	·	·	·
Cc1ccc2nc(-c3cccc(Br)c3)c(Cc3ccccc3)n2c1	·	·	-1%	·	·	·
Cn1cc(C(=O)C(=O)N2CCCC2)c2ccccc21	-5	-3	-5%	2	-1	0
CCC(C)(C)NC(=O)CCCSc1nc2ccccc2s1	-8	-2	-1%	6	0	-1
CCOC(=O)C1=C(C)OC(N)=C(C(=O)OCC)C1c1cccnc1 (configuration not stated)	1	-7	-7%	-33*	-1	-1
CCCCc1n[nH]c2c1/C(=N/O)CC(C)(C)C2	0	-8	1%	-8	1	0
NS(=O)(=O)c1ccc(NC(=O)CSc2ccccc2)cc1	-7	-4	2%	5	7	0
O=C(NC1CCCC1)C1CCCN1C(=O)Oc1ccccc1 (configuration not stated)	5	-8	-4%	17	4	-3
Cc1sc2ncnc(N/N=C/c3ccc(O)cc3)c2c1C	1	-6	-1%	-86*	1	1
CCCCCCC#Cc1cncc(C(=O)NNC(=O)Nc2cc(Cl)cc(Cl)c2)c1	-4	-3	11%	-7	1	0
O=C(NCCCN1CCN(c2ccccc2)CC1)C1CCCN(c2ncnc3c2nc2n3CCCCC2)C1 (configuration not stated)	2	-19	-1%	-30*	1	0
O=C(CNCC1CCCCC1)Nc1ccc(OC(F)(F)F)cc1	-14	-3	8%	-42*	93*	12
CCCN1CCCc2cc(CN(CCCN3CCOCC3)C(=O)Nc3ccc(CC)cc3)ccc21	5	-6	-5%	3	-1	-1
CC1(Cc2cn(CCC#N)c3ccccc23)OCCO1	1	7	-5%	5	3	0
CC(=O)NC1CCCN(O)C(=O)/C=C(\C)CCOC(=O)C(NC(C)=O)CCCN(O)C(=O)/C=C(\C)CCOC(=O)C(NC(C)=O)CCCN(O)C(=O)/C=C(\C)CCOC1=O (configuration not stated)	36*	0	0%	11	-4	0
O=S(=O)(Nc1ccccc1O)c1cccc2cccnc12	0	-12	-4%	-35*	13	1
CCOC(=O)CNS(=O)(=O)c1ccc(F)cc1Br	·	·	-3%	·	·	·
C=CCNC(=O)c1onc(CSc2ccccn2)c1C(=O)NCC=C	2	0	-5%	-60*	2	0
CCOc1ccc(CCN2C(=O)C(=O)N([C@@H](CC(C)C)CN3CCC[C@@H]3CN3C(=O)C(=O)NC[C@@H]3CC(C)C)C[C@@H]2Cc2ccccc2)cc1	·	·	-1%	·	·	·
Cc1cc(C)c(C)c(S(=O)(=O)NCCN2CCOCC2)c1C	3	-3	-2%	-5	6	0
O=C(CCNS(=O)(=O)c1ccccc1)OCC(=O)c1ccc(F)cc1	-8	-3	-3%	-40*	17	0
COc1ccccc1-c1nc(S(=O)(=O)c2ccccc2)c(N2CCC(C)CC2)o1	-13	-2	-1%	8	5	1
COC(=O)CN1C(=S)N(c2ccc(F)cc2)C(=O)C1CC(=O)Nc1ccc(F)cc1 (configuration not stated)	0	-2	-1%	-51*	1	2
CCCCOC(=O)Nc1nnc(Cc2ccc(Cl)cc2)s1	-4	-4	-2%	-19	3	1
C=C(C)CN1CCN(c2c(CCC#N)c(C)c(C#N)c3nc4ccccc4n23)CC1	2	-2	-6%	-38*	-1	-1
SMILES	TRHR PAM	D1 potentiator	Glioma ERSR ind	D1 antagonist	D1 agonist	TRHR ag
Cc1ccc([N+](=O)[O-])cc1NC(=O)Nc1onc(C)c1C	6	-18	4%	-36*	10	-1
COc1ccc(Nc2cc(C(=O)NCCCN(C)C3CCCCC3)c3ccccc3n2)cc1	0	1	0%	-41*	65*	6
COc1ccc(NC(=O)CSc2nnc(Cc3cccn3C)n2-c2ccc(F)cc2)cc1OC	0	-4	-4%	-45*	0	-1
COc1ccc(N2CCN(S(=O)(=O)CCNC(=O)c3ccco3)CC2)cc1	-3	1	-3%	9	2	0
Cc1cc(NS(=O)(=O)c2cccs2)no1	-1	-15	-5%	-83*	1	0
Cc1ccc(CCNC(=O)C23CN(Cc4ccccc4)CC2C(c2cccc([N+](=O)[O-])c2)=NO3)cc1 (configuration not stated)	34*	1	0%	-10	0	0
COc1ccc(N(C)C(=O)c2cc3c(s2)-c2ccccc2OC3)c(OC)c1	-3	-9	-3%	-40*	2	-1
COC(=O)NC(c1cccc(F)c1)[C@@]1(C(=O)OC)CCCC1=O (some centres not stated)	·	·	-4%	·	·	·
CCCOc1ccc(Oc2ccc(S(=O)(=O)N3CCN(C)CC3)cn2)cc1	-6	-3	-5%	-37*	5	0
COc1cc(NC(=O)CN(C)C2CCCCC2)c(C)cc1[N+](=O)[O-]	-3	-11	-3%	-74*	0	-1
C[C@H]1CN([C@@H](C)CO)C(=O)CCCn2nncc2CO[C@H]1CN(C)S(=O)(=O)c1ccc(F)cc1	·	·	-2%	·	·	·
COc1ccc(CCNC(=O)c2ccc(Cl)c(S(=O)(=O)N3CCCC3)c2)cc1	1	-1	-1%	-50*	8	0
CCn1cc([N+](=O)[O-])c(C(=O)N2N=C(c3ccc(OC)cc3OC)CC2c2ccccc2O)n1 (configuration not stated)	13	-2	0%	-31*	5	0
CCOCc1c(C(=O)NCc2ccccc2CN2CCCC2)oc2ccccc12	10	-6	-3%	-30*	1	-1
O=C1OC2(c3cc(I)c(O)c(I)c3Oc3c2cc(I)c(O)c3I)c2c(Cl)c(Cl)c(Cl)c(Cl)c21	·	·	-10%	·	·	·
CC(=O)c1ccc(OCCCC(=O)Nc2cc(S(=O)(=O)N(C)C)ccc2C)cc1	0	-5	0%	-14	9	0
CC(=O)c1ccc(NC(=O)c2cccc(N3C(=O)c4ccccc4C3=O)c2)cc1	7	0	-3%	-31*	2	1
N=c1n(Cc2ccccc2)c2ccccc2n1CC(O)COc1ccccc1 (configuration not stated)	0	-8	-6%	-31*	25	0
CC(=O)Nc1cc(C(=O)NCc2ccccc2)ccc1Sc1ccc(C)cc1	3	0	1%	9	-1	-1
O=C(c1ccccc1)c1ccc(OCC(O)CNCc2ccc(F)cc2)cc1 (configuration not stated)	10	-3	-11%	-18	52*	2
O=C(Nc1cccc([N+](=O)[O-])c1)C1C2/C=C\CCCCC21 (configuration not stated)	-9	-19	-2%	-34*	12	0
